High-throughput results: PubChem BioAssay, several laboratories
L major viab: reduces viability of Leishmania major promastigotes; resazurin fluorescence viability; inhibition, % at 10 µM; hit rate 9% among 200,000; in the data active = inhibition above about 50%;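 note: promastigotes grown with compound for 44 hours at 28 °C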
CHOP inhibitor: blocks CHOP induction under ER stress; CHO-K1 CHOP-promoter luciferase, tunicamycin-induced, 15-18 h; inhibition, % at 10 µM; hit rate 3.8% among 220,000; AID 2732;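 active = compounds that reduced the stress-induced luciferase reporter signal by more than about 70% of percent inhibition, limit read from the data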
Arbovirus inh: antivirals against arbovirus infection | hit rate 0.37% among 200,000 | arbovirus infection cell-based antiviral screen | inhibition, % at 10 µM; in the data active = inhibition above about 30%
WT yeast gro inh: growth inhibition of WT yeast, mitochondrial fusion screen | mitochondrial fusion phenotypic screen, WT strain | inhibition, % at 10 µM | hit rate 2.1% among 190,000 | AID 1362; in the data active = inhibition above about 58%; tested in S. cerevisiae
Large screens that a line does not name were inactive. This is a sample that favours compounds with a hit; in the whole collection about 12% have one here.

CCC(C)NS(=O)(=O)c1ccc(NS(=O)(=O)c2ccc(F)cc2)cc1 (centres undefined)	none
Cc1cccn2c(CN3CCCC(c4ccccc4)C3)c(C(=O)N3CCOCC3)nc12 (centres undefined)	none
CCCOc1ccc(-c2csc(N)n2)cc1[N+](=O)[O-]	WT yeast gro inh 76
O=C(CCNc1ccc(F)cc1)c1cccc([N+](=O)[O-])c1	L major viab 96.5
CCCC(=O)N(C1CC(C)C(C#N)(C#N)C1(C#N)C#N)N(C)C (centres undefined)	none (no result: L major viab, Arbovirus inh, WT yeast gro inh)
N#C/C(=C(/O)COC(=O)c1ccc(C#N)cc1)c1nc2ccccc2s1	none
Cc1cc(C)cc(NS(=O)(=O)c2ccc(NC(=O)C3CCCCC3C(=O)O)cc2)c1 (centres undefined)	none
O=C(COc1ccc(Cl)cc1Cl)Nc1c(-c2cccs2)nc2ccccn12	CHOP inhibitor 85
O=C(NNC(=O)c1ccc(NC(=O)c2ccccc2)cc1)c1ccccc1	none
COc1ccc(C(=O)COc2ncnc3cc(Cl)ccc23)cc1	none (no result: L major viab, Arbovirus inh, WT yeast gro inh)
O=[N+]([O-])c1nn(-c2ccc3c(c2)OCCO3)n(O)c1=NCc1ccccc1Cl	L major viab 82
COc1ccc(Cl)cc1NC(=O)c1[nH]nc(OC)c1[N+](=O)[O-]	L major viab 53.4
CCn1c(C(=O)NCCCN2CCc3ccccc3C2)cc2sccc21	L major viab 91
Cn1c(SCC(=O)c2ccc3c(c2)NC(=O)CO3)nc2ccccc21	CHOP inhibitor 85.8
Cc1ccc(Cl)cc1N1CCN(C(=O)c2cc3c(=O)n(C)c4ccccc4c3n2C)CC1	CHOP inhibitor 88
Cn1c(-c2ccc(C(C)(C)C)cc2)n[nH]c1=S	none
CCOC(=O)Cc1c(C)nc2cc(-c3ccc(Cl)cc3)[nH]n2c1=O	none
Cc1nc2cc(-c3ccccc3)nn2c(C)c1CCC(=O)NC(C)c1ccc2c(c1)OCCO2 (centres undefined)	L major viab 95
CCCC(C)NC(=O)c1ccc(C2SCC(=O)N2Cc2ccco2)cc1 (centres undefined)	none
CCOCCCn1c(C)nc2c(c1=O)c1nc3ccccc3nc1n2CCC1=CCCCC1	CHOP inhibitor 95
O=C(Nc1cccc(-c2nc3ccccc3[nH]2)c1)c1ccco1	none
Cc1ccc(OCCOC(=O)CCc2nc3ccccc3c(=O)[nH]2)cc1	none
COC(=O)c1ccc(-n2c(C)cc(C(=O)COC(=O)CC3Sc4ccccc4NC3=O)c2C)cc1 (centres undefined)	L major viab 65
O=S(=O)(c1ccc(-c2ccccc2)cc1)N1CCOCC1	none
C/C(CC1CC2=C(CC1(C)C)C(C)(C)CCC2)=N\NC(N)=S (centres undefined)	L major viab 100.5, WT yeast gro inh 76.0
O=C(NCCNC1CCN(Cc2ccccc2)CC1)c1cccs1	L major viab 88
O=C(CC(SCCO)c1ccc(F)cc1)c1ccco1 (centres undefined)	L major viab 84
CCC(=O)Nc1ccc(Cl)c(NC(=S)NC(C)=O)c1	none
C=CCNC(=S)NNc1nc2c(c(=O)[nH]1)C1(CCCC1)Cc1ccccc1-2	none
CCc1ccc(/C=C2/SC(=S)N(CC(=O)Nc3nc4ccccc4s3)C2=O)cc1	none
Cc1nc(Nc2ccccc2)sc1C(=O)c1ccccc1	none (no result: L major viab, Arbovirus inh, WT yeast gro inh)
CCOc1ccc(CN2CCN(Cc3[nH]c4ccc(OC)cc4c3C)CC2CCO)cc1 (centres undefined)	L major viab 56.5
CCCn1c(-c2ccc[nH]c2=O)nc2cc(C)c(C)cc21	none
O=C(CCSc1ccccc1)NC(=O)COC(=O)C1CCCCC1	CHOP inhibitor 70
O=c1[nH]c2ccc(Br)cc2c(-c2ccccc2)c1CN1CCOCC1	none
CCn1c(/C=C/c2c(C)[nH]c3ccccc23)nc2ccccc2c1=O	CHOP inhibitor 94
Cc1nn(-c2cccc(Cl)c2)c2nc(-c3ccncc3)cc(C(=O)N3CCOCC3)c12	none
Cc1cc(SCC(=O)Nc2c(C)n(C)n(-c3ccccc3)c2=O)n2c(nc3ccccc32)c1C#N	L major viab 87 (no result: CHOP inhibitor, Arbovirus inh, WT yeast gro inh)
CCNc1nc(C23CC4CC(CC(C4)C2)C3)cs1	none
O=C(Nc1sc2c(c1C(=O)O)CCC2)c1ccc(F)cc1	Arbovirus inh 42.1
COc1cccc(C2Oc3ccccc3C3CC(c4cccs4)=NN32)c1 (centres undefined)	none (no result: L major viab, Arbovirus inh, WT yeast gro inh)
Cc1cc(C)cc(NC(=O)CSc2ccc(-c3cccs3)nn2)c1	L major viab 72
CC(C)(C)C(=O)Nc1ccc(-c2csnn2)cc1	none (no result: L major viab, Arbovirus inh, WT yeast gro inh)
CCOc1ccccc1N1CCN(C(=O)c2cc[n+]([O-])cc2)CC1	none
O=C(O)CN1C(=O)/C(=C\c2cn(CC(=O)N3CCOCC3)c3ccccc23)SC1=S	none
